PNC assembly inh: perinucleolar compartment assembly inhibition; PC3M PTB-GFP, PNC prevalence imaging, 16 h; stronger effect = lower value; activity change (PNC), negative = inhibition, % at 10 µM; 140,000 tested, 3.1% active;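 active = readout at or below -70, meaning at least 70% loss of cells showing the perinucleolar compartment, a nuclear body marking cancer cells; inconclusive = readout between -30 and a set limit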;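 note: plate controls were DMSO wells for no effect and camptothecin positive control wells for full effect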
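Compounds are pinned in duplicate onto adhered PC3M cells stably expressing GFP-tagged PTB and incubated 16 h at 37 C. Cells are then fixed, nuclei stained with Hoechst, and PNC-positive cells counted.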
ALOX12 inhib: blocks human 12-lipoxygenase activity | 150,000 tested, 0.12% active | Potency, µM (series often up to 57.1 µM), without a hit: at the top dose activity change, negative = inhibition, usual class: inhibitors | purified 12-hLO, xylenol orange hydroperoxide absorbance; note: potency is the fitted concentration of half-maximal effect; nearly all actives have a fitted effect of over 55% in size
Target sequence (P18054 whole entry, looked up): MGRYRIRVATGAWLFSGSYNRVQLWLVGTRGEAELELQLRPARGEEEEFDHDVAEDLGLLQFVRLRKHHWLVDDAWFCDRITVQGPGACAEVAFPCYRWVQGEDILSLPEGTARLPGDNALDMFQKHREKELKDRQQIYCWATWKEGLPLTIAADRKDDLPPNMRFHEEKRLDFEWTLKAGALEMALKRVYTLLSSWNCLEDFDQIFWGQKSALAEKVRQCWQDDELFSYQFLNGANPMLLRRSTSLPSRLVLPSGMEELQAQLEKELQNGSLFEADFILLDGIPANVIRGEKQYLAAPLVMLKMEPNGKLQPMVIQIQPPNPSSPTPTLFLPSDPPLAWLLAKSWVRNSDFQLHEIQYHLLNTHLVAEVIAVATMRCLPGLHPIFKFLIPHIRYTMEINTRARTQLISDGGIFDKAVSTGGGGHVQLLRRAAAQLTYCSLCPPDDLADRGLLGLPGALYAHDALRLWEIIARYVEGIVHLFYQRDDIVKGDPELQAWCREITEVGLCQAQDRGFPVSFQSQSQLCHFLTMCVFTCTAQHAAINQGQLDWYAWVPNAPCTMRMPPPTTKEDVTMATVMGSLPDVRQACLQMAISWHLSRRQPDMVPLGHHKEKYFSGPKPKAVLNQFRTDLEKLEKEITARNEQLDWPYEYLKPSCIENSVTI
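150 nM 12hLO, 25 mM Hepes pH 7.0 + 0.01% Triton X-100; cpd preinc 15 min RT; 40 uM arachidonic acid, 30 min RT; Fe-XO 30 min; A573/A405 ratio as read-out.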
IMPase inh: IMPase inhibition in cells; 120,000 tested, under 10 active; CHO-M1 cells, IP1 accumulation, HTRF TR-FRET ratio; AID 901; P97697; inhibition (IP1 accumulation), % at 46.1 µM; active = well fitted curve in the direction sought with a large enough effect in the signal ratio, not every such curve was filed as active; inconclusive = small, poorly fitted or top-dose-only effect, or a change in a side signal; inactive = no such curve, though single readings can be large or run the other way; the % refers to the signal ratio;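 note: cells stimulated with carbachol in lithium chloride buffer; plate controls were DMSO basal wells for no effect and reference inhibitor wells for full effect; higher means more IMPase inhibition seen as more IP1 and lower FRET ratio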
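Cellular IMPase inhibition is scored as a rise in cytosolic IP1, detected by competitive TR-FRET between d2-labelled IP1 and a europium anti-IP1 antibody. M1-expressing CHO cells were stimulated with carbachol for 30 min at 37C, with lithium (50 mM LiCl) present in the buffer.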
IMPase Li inh: cell-permeable IMPase inhibitors with lithium potentiation; 210,000 tested, 0.35% active; Potency, µM (top dose mostly 59.4 µM), for inactives: at the top dose activity, negative = IMPase inhibition, hits mostly inhibitors; CHO-M1 cells, IP1 TR-FRET (IP-One), carbachol + lithium;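 note: IP1 builds up when IMPase is blocked and the TR-FRET signal falls; potency is the fitted concentration of half-maximal effect; plate controls were basal vehicle for no effect and high inhibitor control for full effect; nearly all actives have a fitted effect of over 50% in size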
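CHO cells stably expressing M1 receptor (2000/well, cultured 16–30 h) treated 30 min at 37C with compound plus low lithium. Cytosolic IP1 by TR-FRET (665/620 ratio and 620 channel) after 10 min lysis; AC50 by Hill fit.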
Numbers without * were called inactive; ? = inconclusive; . = not tested or not shown; ! = not confirmed by another sample; [ ] = dose if it differs, or a comment. The full list was thinned out, with hits kept by preference. Unless noted, calls come from the whole dose curve; as a rule, active = well fitted curve in the direction sought with a large enough effect; inconclusive = small, poorly fitted or top-dose-only effect, or another doubt; inactive = no such curve, though single readings can be large; an effect the other way counts as inactive or inconclusive. Unless noted, % is set by controls: 0 for no effect and ±100 for the full control effect.

SMILES	PNC assembly inh	ALOX12 inhib	IMPase inh	IMPase Li inh
Cc1ccc(NCc2nnc(SCC(=O)c3ccccc3)o2)c(C)c1	-16	-11%	?	-20%[38.3 µM]
CC1CCC2(CC1)NC(=O)N(CC(=O)Nc1nc(-c3ccc(F)cc3)cs1)C2=O (stereo unspecified)	?	-3%	1	14µM*
COc1cccc(-c2noc(CCC(=O)Nc3cccnc3)n2)c1	-18	2%	2	29%[38.3 µM]
COc1cccc(NC(=S)N/N=C2/CCCCc3ccccc32)c1	?	?	3	19%
COc1ccc(-c2coc3ccc(OC4OC(COC(C)=O)C(OC(C)=O)C(OC(C)=O)C4OC(C)=O)cc3c2=O)cc1 (stereo unspecified)	.	0%	3	7%
COc1cccc2cc(C(=O)C3=C(O)C(=O)N(Cc4ccco4)C3c3cccnc3)oc12 (stereo unspecified)	-23	0%	?	10µM*
CCN(CC)S(=O)(=O)c1ccc(OC)c(NC(=O)COc2ccc3c(C)cc(=O)oc3c2)c1	-30	3%	?	6.3µM*
CN1CCN(C(c2cccnc2)c2ccc3cccnc3c2O)CC1 (stereo unspecified)	?	1.6µM*	11	55%[38.3 µM]
Cc1ccc(C2CC(c3ccccc3)=NN2C(=S)Nc2ccccc2)o1 (stereo unspecified)	-88*	?	-1	-6%[38.3 µM]
CCSc1nnc(NC(=O)c2ccc(S(=O)(=O)N(C)C)cc2)s1	.	.	.	0%
CC1Cc2ccccc2N1C(=O)COC(=O)C1(c2ccccc2F)CCCC1 (stereo unspecified)	-90*	1%	4	7%
CCNc1ncc2nc(-c3cccs3)c(=O)n(Cc3cccc(OC)c3)c2n1	.	.	.	2µM*
O=C(CSc1nnc(CNC(=O)c2cccs2)o1)Nc1ccccc1	.	.	.	-5%
Cc1[nH]nc2c1C(c1cccnc1)N(c1ccc(Br)cc1)C2=O (stereo unspecified)	-83*	18%	-3	13%
Cn1c2ccccc2c2c(C(=O)N3CCN(c4cccc(C(F)(F)F)c4)CC3)cn(C3CCCCC3)c(=O)c21	.	.	3	.
CC(C)c1cc(N2CCC(=O)NC2=O)cc(C(=O)O)c1O	-114*	-2%	.	-8%
O=C(/C=C/c1cccc2ccccc12)NCCC1=CCCCC1	20	-11%	-6	-4%[38.3 µM]
c1cnc(N2CCSCC2)nc1	-91*	-5%	-1	-10%[38.3 µM]
CCOc1cc(/C=N/NC(=O)CSc2nncn2C)ccc1OCc1ccccc1	-96*	3%	.	-4%
COc1cc(OC)cc(C(=O)OCCNC(=O)Cn2cnc3c2c(=O)n(C)c(=O)n3C)c1	.	.	.	1%
Cc1ccc(SCCNC(=S)Nc2ccc(C)c(C)c2)cc1	60	25µM*	9	40%[38.3 µM]
O=C1NC2c3ccccc3C(=O)N2c2c1cnn2-c1ccccc1 (stereo unspecified)	-100*	7%	-13	9%
CCOc1cc(C(=O)NCCN2CCOCC2)cc(OCC)c1OCC	-100*	7%	-7	7%
Cc1ccc(NC(=O)C2=CCN(S(=O)(=O)c3ccc(F)cc3)CC2)cc1	58	-1%	.	10%
COc1ccc2c(C(=O)CN(C)C3CCCCC3)c[nH]c2c1	-100*	-4%	-4	-5%
SMILES	PNC assembly inh	ALOX12 inhib	IMPase inh	IMPase Li inh
Cc1[nH]c2ccccc2c1/C=N/NC(=O)C1CC1(c1ccccc1)c1ccccc1 (stereo unspecified)	-110*	-4%	.	15%
CCCCN(CCCC)S(=O)(=O)c1ccc(SCC(=O)OCC)c([N+](=O)[O-])c1	-87*	0%	-5	7%[38.3 µM]
CCOC(=O)C1=C(C)NC(=S)NC1/C=C/c1ccccc1 (stereo unspecified)	-100*	?	15	-10%
CCCn1c(=O)c2c(nc(Br)n2CCC)n(C)c1=O	13	-6%	0	4%[38.3 µM]
Cc1c(NC(=O)c2nc3ccccc3n(C)c2=O)cccc1[N+](=O)[O-]	.	.	2	.
O=C(O)CCc1ccc(-c2ccc(Cl)cc2)n1-c1cccc(C(F)(F)F)c1	.	.	-3	.
CCOc1cccc2c1OC1(C)CC2NC(=O)N1c1ccc(OC)cc1 (stereo unspecified)	-82*	-5%	25	-5%
Cc1c(NC2=NC(C)(C)Cc3ccccc32)c(=O)n(-c2ccccc2)n1C	-88*	6%	-2	14%
COC(=O)c1ccc(C(/C=C/[C@@H](C)C(=O)N[C@H](C)CO)NC(=O)OCc2ccccc2)cc1 (stereo partly specified)	.	-1%	.	0%
CCn1c(COc2ccccc2C)nnc1SCC(=O)N1CCN(c2ccccc2)CC1	?	0%	-4	-4%
CCCn1c(C(C)NC(C)=O)nc2ccccc21 (stereo unspecified)	?	-5%	-2	10%[38.3 µM]
O=C(CN1CCN(CCO)CC1)Nc1ccccc1	-100*	-2%	7	0%
O=C(CN1CCC(C(O)(c2ccccc2)c2ccccc2)CC1)Nc1cc(Cl)ccc1Cl	-100*	14%	7	18%[38.3 µM]
CC(Oc1ccc(Cl)cc1Cl)C(=O)NC1=NN(c2ccccc2)C(=O)C1 (stereo unspecified)	1	8.9µM*	4	-7%[38.3 µM]
O=C(Nc1ccc(N=Nc2ccccc2)cc1)c1cccc(Cl)c1	-111*	-2%	13	-7%
CCOC(=O)N1CCN(S(=O)(=O)N(C)C)CC1	1	-1%	-2	5%[38.3 µM]
CN(C)c1ccc(-c2nc3ccccn3c2Nc2ccc3c(c2)OCCO3)cc1	.	.	-3	.
COc1ccc(CN(Cc2cc3cc4c(cc3[nH]c2=O)OCO4)C(=O)NC2CCCCC2)cc1	-97*	-4%	-3[1.84 µM]	22%[38.3 µM]
CCOC(=O)c1[nH]c(C)c(C(=O)OCC(=O)Nc2sc3c(c2C#N)CCCCC3)c1C	.	.	.	-2%
O=C(NCc1cccnc1)C(=O)NCC1OCCN1S(=O)(=O)c1ccc(Cl)cc1 (stereo unspecified)	-119*	2%	.	3%
COc1cc(OC)cc(C(=O)N2CCC(C(=O)Nc3ccc4c(c3)OCCO4)CC2)c1	29	-5%	.	0%
COc1ccc(/C=N/NC(=S)NC2CCS(=O)(=O)C2)cc1OC (stereo unspecified)	-100*	-2%	-1	10%[38.3 µM]
N#Cc1cccc(NC(=O)COC(=O)c2ccc3c(=O)n4c(nc3c2)CCC4)c1	.	.	.	-2%
CCn1c2c(c3cc(OCC(C)C)ccc31)CCCC2=O	-9	0%	-21[0.369 µM]	0%
Cc1cc(C)c(S(=O)(=O)Nc2ccc(O)cc2)c(C)c1	?	-5%	13	-7%[38.3 µM]
Cc1cc2nc(C3CCN(CC4COc5ccccc5O4)CC3)[nH]c2cc1C (stereo unspecified)	-82*	-26%	16[1.84 µM]	-8%[38.3 µM]
COc1ccc(-c2nc3ccccc3n2Cc2ccccc2)cc1	?	-17%	?	12%[38.3 µM]
Cc1c(/C=C(\C#N)C(=O)Nc2cccc(Cl)c2)c2ccccc2n1Cc1ccccc1Cl	.	.	-6	.
Cn1cccc1/C=N/NC(=O)c1ccn[nH]1	-119*	5%	-1	5%

High-throughput results: PubChem, National Center for Advancing Translational Sciences (NCATS)
